Source: PubChem BioAssay AID1347075 (National Center for Advancing Translational Sciences (NCATS), 2019)
Several values for one entry are separate records, joined by “and”; a condition that tells them apart may be missing. Equal entries are not always repeated. Hit rate of the full screen: of about 400,000 compounds, about 5,500 (1.4%) were called active. Entries that show only a call come without a potency. Not shown: some 9% with an inconclusive outcome. Calls come from the whole dose curve; as a rule, active = well fitted cell-killing curve with a large enough effect; inconclusive = small, poorly fitted or top-dose-only effect, or effect the other way; inactive = flat fitted curve, though single readings scatter. For the sample, actives were picked, then their nearest neighbours and some compounds at random.
Potency is the fitted concentration of half-maximal effect.

Assay: qHTS assay for MDR1-selective chemotherapeutics: Primary screen using the parental adenocarcinoma cell KB-3-1; note: nearly all actives have a fitted effect of over 60% in size
Details: KB-3-1 viability, CellTiter-Glo ATP luminescence, 72 h; series mostly up to 46.1 µM
In short: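 Cytotoxicity measured as CellTiter-Glo luminescence after 72 h at 37 C. Compound titrations were pinned onto drug-naive KB-3-1 parental adenocarcinoma cells grown in DMEM with 10% FBS, and normalized data fitted to concentration-response curves.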
For `COc1ccc(-c2noc(CSc3nnc(-c4ccccc4)n3-c3ccc(F)cc3)n2)c(OC)c1`, the Potency was “inactive”.
With `CN(C)S(=O)(=O)N1CCC(Oc2cccc(C(=O)NCCCC3CCCC3)c2)CC1` the Potency was 14.6 µM (active).
For `CC1CCCN(c2csc3ccc(F)cc3c2=O)C1` (stereo not given), the Potency was “inactive”.
In the case of `CC1=C(C(=O)Nc2ccccc2)C(c2ccc(C)cc2)n2nc(SCc3ccccc3C)nc2N1` (stereo not given), the Potency is reported as “inactive”.
In the case of `Cc1cc(NC(=O)c2cccc(Cl)c2)ccc1-c1cc2ccccc2oc1=O`, the Potency is reported as “inactive”.
In the case of `COc1ccccc1N1CCN(C(=O)c2cn(-c3ccccc3)nc2-c2cccnc2)CC1`, the Potency is reported as “inactive”.
In the case of `COc1cccc(OCC(=O)NNC(=O)c2cnccn2)c1`, the Potency is reported as “inactive”.
For `COc1ccccc1C(=O)Nc1ccc(C)c(S(=O)(=O)N2CCCCC2)c1`, the Potency was “inactive”.
In the case of `CCC(=O)N1CCc2cc(S(=O)(=O)NC(Cc3ccccc3)C(=O)NCc3ccccc3)ccc21` (stereo not given), the Potency is reported as “inactive”.
For `CCCC(=O)Nc1cc(OCC)c(NC(=O)NC2CCCCC2)cc1OCC`, the Potency was “inactive”.
With `COc1ccc(S(=O)(=O)Nc2cc(C)on2)cc1NC(C)=O` the Potency was “inactive”.
For `CCOc1ccc(NC(=O)C(=O)NCCc2csc3nc(-c4ccccc4F)nn23)cc1`, the Potency was “inactive”.
With `CCOC(=O)c1ccc(N2C(=O)c3n[nH]c(-c4ccco4)c3C2c2ccc(O)cc2)cc1` (stereo not given) the Potency was “inactive”.
With `O=C1CCCc2c1[nH]c1ccc(Br)cc21` the Potency was 0.651 µM (active).
In the case of `COCCn1c(SCC(=O)c2cc(C)ccc2C)nc2cc(C(=O)NC3CCCC3)ccc2c1=O`, the Potency is reported as “inactive”.
In the case of `Cc1c(C(=O)Nc2ccccc2)sc2nc3n(c(=O)c12)CCCCC3`, the Potency is reported as “inactive”.
In the case of `CC(=O)Nc1ccc(N2CCOCC2)c(C(=O)Nc2cccc(C)c2)c1`, the Potency is reported as “inactive”.
For `Cc1cccc(CNC(=O)c2cnc3sc(N4CCCCC4)nn3c2=O)c1`, the Potency was “inactive”.
In the case of `CCN1CCC(N(Cc2ccc(F)cc2)C(=O)Nc2cc(C)ccc2C)CC1`, the Potency is reported as “inactive”.
In the case of `CCOc1ccccc1NC(=O)Cn1nnc(C(=O)NCc2cccs2)c1N`, the Potency is reported as 0.259 µM (active).
In the case of `CCOC(=O)c1c(-c2ccc(OC)cc2)oc2ccc(OCc3ccc(C(=O)OC)cc3)cc12`, the Potency is reported as “inactive”.
For `Cc1ccc2nc(CNC(=O)c3ccccc3)[nH]c2c1`, the Potency was “inactive”.
With `Cc1ccccc1-c1nc2cc(NC(=O)c3cccc(OCCC(C)C)c3)ccc2o1` the Potency was “inactive”.
For `COc1ccccc1CNC(=O)CS(=O)(=O)c1cccc2nsnc12`, the Potency was “inactive”.
With `Cc1cc(O)c(C(c2ccccc2)N2CCN(c3ccccc3F)CC2)c(=O)n1Cc1ccco1` (stereo not given) the Potency was “inactive”.
For `CC(C)Cn1c(-c2ccc(S(=O)(=O)N3CCOCC3)cc2)csc1=Nc1cc(Cl)ccc1Cl`, the Potency was “inactive”.
For `COc1ccc(CNC(=O)CSc2nc3ccccc3nc2Cc2ccccc2)cc1`, the Potency was “inactive”.
For `CCOc1ccccc1N(C)C(=O)c1cc2c(s1)-c1ccccc1OC2`, the Potency was “inactive”.
With `O=C(Cn1c(=O)n(Cc2ccccc2)c(=O)c2sc3ccccc3c21)Nc1ccccc1F` the Potency was “inactive”.
For `COC(=O)c1cc(NC(=O)CCS(=O)(=O)c2cc(Br)cc3c2N(C(=O)C2CC2)CC3)cc(C(=O)OC)c1`, the Potency was “inactive”.
For `CCc1ccc(NC(=O)c2cc3c(=O)n(Cc4cccnc4)ccc3nc2C)cc1`, the Potency was “inactive”.
In the case of `CN(CCOc1ccc(CC2SC(=O)NC2=O)cc1)c1ccccn1` (stereo not given), the Potency is reported as “inactive”.
For `O=C(Cn1cnc2c(cnn2-c2ccc(F)cc2)c1=O)NCCc1ccccc1`, the Potency was “inactive”.
In the case of `NC(=O)C1CCN(c2cc(-c3ccc4c(c3)OCCCO4)ncn2)CC1`, the Potency is reported as “inactive”.
In the case of `COc1ccccc1CNC(=O)c1ccc(NC(=O)N2CC(C)Sc3ccccc32)cc1` (stereo not given), the Potency is reported as “inactive”.
For `CC(O)(c1cccc(F)c1)c1nc(-c2ccc3c(c2)OCO3)cs1` (stereo not given), the Potency was “inactive”.
For `COc1ccc(S(=O)(=O)NCC(c2ccc(N(C)C)cc2)N2CCc3ccccc32)cc1OC` (stereo not given), the Potency was “inactive”.
With `CCOc1cc(NC(=O)Nc2ccccc2)c(OCC)cc1NC(=O)CC` the Potency was “inactive”.
With `Cc1ccc(C(=O)Nc2ncccc2C)cc1S(=O)(=O)N1CCOCC1` the Potency was “inactive”.
In the case of `COc1cc(CNCCSc2nnnn2C)ccc1OCc1c(F)cccc1Cl`, the Potency is reported as 18.4 µM (active).
In the case of `Cn1c(-c2ccc(C(=O)c3ccccc3)s2)nc2ccccc21`, the Potency is reported as “inactive”.
With `CN(C)c1ccc(C(CNS(=O)(=O)c2cc(F)ccc2F)N2CCOCC2)cc1` (stereo not given) the Potency was “inactive”.
With `CCc1nc(N2CCN(C(C)=O)CC2)c2c3c(sc2n1)CCCC3` the Potency was “inactive”.
For `Cn1ccc2cc(S(=O)(=O)N3CCCC(C(=O)NCc4ccccc4F)C3)ccc21` (stereo not given), the Potency was “inactive”.
In the case of `COc1cc(C2c3cc4c(cc3C(O)C3COC(=O)C23)OCO4)cc(OC)c1OC` (stereo not given), the Potency is reported as 146 nM (active) and 164 nM (active).
In the case of `Cc1nn(-c2ccccc2)c(C)c1NC(=O)COC(=O)c1cc(Cl)ccc1O`, the Potency is reported as “inactive”.
With `CCc1ccc(NC(=O)Cn2c(=O)n(CCC(=O)NCc3ccc4c(c3)OCO4)c(=O)c3ccccc32)cc1` the Potency was “inactive”.
For `C=CCNC(=O)c1ccc2nc(-c3ccco3)c(-c3ccco3)nc2c1`, the Potency was “inactive”.
In the case of `COc1ccc(CNC(=O)CSCc2nc(-c3ccccc3F)oc2C)cc1`, the Potency is reported as “inactive”.
With `CCOc1ccc(OCC)c(NS(=O)(=O)c2ccc3[nH]c(=O)ccc3c2)c1` the Potency was “inactive”.
For `COc1ccc(/C=C2\N=C3CCCN3C2=O)cc1`, the Potency was “inactive”.
For `Nc1ccccc1N`, the Potency was “inactive”.
For `Cc1ccc(CSc2oc(-c3cccs3)nc2S(=O)(=O)c2ccc(C)cc2)cc1`, the Potency was “inactive”.
With `Cc1cccc(NC(=O)CCn2c(=O)oc3ccccc32)c1` the Potency was “inactive”.
For `O=C(CCNC(=O)c1ccc(Cl)cc1)NC1CCCc2ccccc21` (stereo not given), the Potency was 7.31 µM (active).
In the case of `O=C(CCc1ccccc1)NCc1ccc2c(c1)CCN2C(=O)c1ccccc1`, the Potency is reported as “inactive”.
For `O=C(Nc1ccc2ccccc2c1)Nc1nnc(-c2ccc(O)cc2)s1`, the Potency was “inactive”.
For `COc1ccc2sc(-c3ccc(S(C)(=O)=O)cc3)c(C#Cc3cncn3C)c2c1`, the Potency was “inactive”.
With `Cn1c(C(=O)N2CCC(C(=O)N3CCN(c4ccccc4)CC3)CC2)cc2sccc21` the Potency was “inactive”.
In the case of `O=C(Nc1ccccc1Cl)/C(Cl)=C(\Cl)S(=O)c1ccccc1` (stereo not given), the Potency is reported as 6.51 µM (active).
In the case of `O=C1C=C(c2ccnc3cc(Cl)ccc23)C[C@@H](c2ccc3c(c2)OCO3)C1`, the Potency is reported as 23.1 µM (active).
With `COc1ccc(-c2nc3c(s2)CCc2onc(-c4ccc(OC)cc4)c2-3)cc1` the Potency was 20.6 µM (active).
With `Cc1nc2ccccc2c(=O)n1-c1ccc(NS(=O)(=O)c2ccc(F)cc2F)cc1` the Potency was “inactive”.
In the case of `CCOc1ccc(N(CC)S(=O)(=O)N2CCCC(C(=O)NCc3ccc(SC)cc3)C2)cc1` (stereo not given), the Potency is reported as “inactive”.
For `NC(=O)Nc1ccc(/C=C/c2ccnc3ccccc23)cc1`, the Potency was “inactive”.
For `CCOC(=O)c1ccc(NC(=O)CCS(=O)(=O)c2ccc3c(c2)oc(=O)n3C)cc1`, the Potency was “inactive”.
With `N#Cc1c(-c2cccs2)nc(SCC(=O)c2ccc(Br)cc2)[nH]c1=O` the Potency was “inactive”.
In the case of `CCOc1ccc(NC(=O)Cn2c(C)ccc(C#N)c2=O)cc1`, the Potency is reported as “inactive”.
In the case of `COc1ccc(N(CC(=O)Nc2cc(OC)ccc2OC)S(=O)(=O)c2c(C)noc2C)cc1`, the Potency is reported as 18.4 µM (active).
In the case of `COCCNC(=O)c1ccc(S(=O)(=O)c2ccc(Cl)cc2)c(NC(C)=O)c1`, the Potency is reported as “inactive”.
With `Cc1ccccc1NC(=O)c1ccc(COc2ccc3c(C)cc(=O)oc3c2)cc1` the Potency was “inactive”.
In the case of `CCN(CCCNC(=O)c1c(C)oc2ncn(CC(C)C)c(=O)c12)Cc1ccccc1`, the Potency is reported as “inactive”.
For `N#Cc1ccc(OC2=NS(=O)(=O)c3ccccc32)cc1`, the Potency was “inactive”.
With `O=C(Nc1ccon1)c1nc[nH]c1C(=O)NCc1ccccc1` the Potency was 5.8 µM (active).
For `CCN(Cc1ccccc1)Cc1c(O)ccc2c(=O)c(-c3ccc(Cl)cc3Cl)coc12`, the Potency was “inactive”.
In the case of `C[C@H]1CN(c2ccc(Br)cc2)C(=O)[C@@H]1CC(=O)Nc1ccc(Br)cc1`, the Potency is reported as “inactive”.
With `COc1ccc(-c2nn(CC(=O)NC3CCCC3)c3c2cnc2ccc(F)cc23)cc1` the Potency was “inactive”.
In the case of `COc1ccc(OC)c(-c2noc(N3CCN(c4cc(Cl)ccc4C)CC3)n2)c1`, the Potency is reported as “inactive”.
With `CNC(=O)C[C@H]1C(=O)N(c2ccc(OC)cc2)C[C@@H]1Cc1ccccc1` the Potency was “inactive”.
For `Cc1ccc(CCC(=O)Nc2ncc(Cc3cc(Cl)ccc3Cl)s2)o1`, the Potency was 1.16 µM (active).
In the case of `NS(=O)(=O)c1ccc(NC(=O)C(=O)Nc2ccc3nc4n(c(=O)c3c2)CCCCC4)cc1`, the Potency is reported as “inactive”.
In the case of `O=C(CCc1nc(CN2CCN(S(=O)(=O)c3ccc(Cl)cc3)CC2)no1)N1CCCCC1`, the Potency is reported as “inactive”.
In the case of `Clc1ccc(C[n+]2cc(-c3ccccc3)n3c2CCC3)cc1`, the Potency is reported as 7.31 µM (active).
With `CC1CN(C(=O)N2CCC(C(=O)NCc3cccs3)CC2)c2ccccc2O1` (stereo not given) the Potency was “inactive”.
For `CC(C)OC(=O)CN1C(=O)C(=O)c2ccccc21`, the Potency was 18.4 µM (active).
With `O=C1N(Cc2ccccc2)c2ccc(Cl)cc2C1(O)c1c[nH]c2ccccc12` (stereo not given) the Potency was “inactive”.
With `COc1ccc(Nc2cc(C)nc(-n3nc(C)cc3C)n2)cc1` the Potency was 0.731 µM (active).
In the case of `Cn1c(=O)c2c(ncn2CCc2ccccc2)n(C)c1=O`, the Potency is reported as “inactive”.
With `COc1ccccc1NC(=O)C1=C(C)Nc2ncnn2C1c1sccc1C` (stereo not given) the Potency was “inactive”.
With `C/C(=N\NC(=O)c1ccoc1C)c1ccccc1O` the Potency was 14.6 µM (active).
With `CCCCC(=O)NC(c1ccc(OC)c(OC)c1)c1ccc2cccnc2c1O` (stereo not given) the Potency was 5.8 µM (active).
For `CCN(CC)CCNc1ccc(Cl)cc1[N+](=O)[O-]`, the Potency was “inactive”.
In the case of `Cn1c(NCc2cccnc2)nc2cc(-c3ccc(F)cc3)sc2c1=O`, the Potency is reported as “inactive”.
In the case of `COc1cccc2sc(N(CCCN(C)C)C(=O)CCS(=O)(=O)c3ccccc3)nc12`, the Potency is reported as 18.4 µM (active).
With `CN(C)c1ccc(/C=C/C(=O)c2ccc(O)cc2)cc1[N+](=O)[O-]` the Potency was 20.6 µM (active).
In the case of `CC(=O)c1c(C)oc2ccc(NS(=O)(=O)c3ccc(C(=O)O)cc3)cc12`, the Potency is reported as “inactive”.
With `CCOC(=O)c1ccccc1NC(=O)CCc1c(C)nc2c(c1C)c(=O)n(C)c(=O)n2C` the Potency was “inactive”.
For `COc1ccc(C(F)(F)F)cc1NC(=O)c1sc2nc(-c3cccs3)ccc2c1N`, the Potency was “inactive”.
In the case of `COc1ccc(-c2noc(CSc3nc(C)cc(=O)[nH]3)n2)cc1OC`, the Potency is reported as “inactive”.
For `Cc1nn(-c2ccccc2)c(Cl)c1/C=N/NC(=O)c1nn(C)cc1[N+](=O)[O-]`, the Potency was 18.4 µM (active).
